# Many of the other results were omitted from the sample, so hits are more common in it than they were.
# Shiga toxin inh: blocks Shiga toxin action in Vero cells | Vero cells, Shiga toxin protein synthesis inhibition reporter | inhibition, % at 38.7 µM | 290,000 tested, 9.2% active | AID 2315; in the data active = inhibition mostly above about 28%, no sharp cut-off; inactive = mostly below about 43%
# LmPK inhibitor: LmPK (Leishmania mexicana) enzyme inhibition; Q27686; purified LmPK, Kinase-Glo ATP luminescence, 1 h; Potency, µM (titrated, usually from 57.5 µM), hits mostly inhibitors; 290,000 tested, 0.37% active
#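 Pyruvate kinase activity monitored as ATP production (luciferase luminescence). Conditions: 0.1 nM enzyme, 0.5 mM PEP, 0.1 mM ADP, 1 h, RT; normalized against uninhibited and no-enzyme wells.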
# Sm TGR inh: inhibitors of Schistosoma mansoni thioredoxin glutathione reductase; purified TGR, DTNB reduction, TNB absorbance 405 nm; Potency, µM (top dose mostly 114 µM), most hits filed as inhibitors; 360,000 tested, 3% active; AID 485364; note: nearly all actives have a fitted effect of over 60% in size
#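 First, TGR (20 nM dispensed) and NADPH were mixed with compound. Second, a 15 min room-temperature incubation followed. Third, further NADPH and then DTNB were added to start the reaction. Finally, TNB absorbance was monitored kinetically.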
# Tb PYK inh: blocks Trypanosoma brucei pyruvate kinase; Q57TT1; TbPYK enzyme, Kinase-Glo Plus ATP luminescence, 45 min; Potency, µM (doses to about 76.8 µM), actives largely listed as inhibitors; 410,000 tested, 0.12% active; AID 624173; note: nearly all actives have a fitted effect of over 50% in size
#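 Glycolytic pyruvate kinase of T. brucei was incubated with substrate, test compound and 130 uM ADP for 45 minutes at room temperature. Luminescent Kinase-Glo Plus signal was measured after 10 minutes.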
# Cycloheximide cs: affects cycloheximide protein synthesis inhibition readout, counter-screen; cell reporter, cycloheximide protein synthesis inhibition counterscreen; max response, %; 300,000 tested, 12% active; AID 2314; in the data active = max response mostly above about 13%, no sharp cut-off; inactive = mostly below about 14%; note: read at 38.3 µM for the half of the compounds with a filed dose
# Giardia FBPA inh: Giardia lamblia aldolase inhibition. purified Giardia FBPA. Potency, µM (highest dose often 59.6 µM), actives largely listed as inhibitors. 290,000 tested, 0.71% active. AID 2451; note: nearly all actives have a fitted effect of over 55% in size
# Target sequence (A8B2U2 whole entry, looked up): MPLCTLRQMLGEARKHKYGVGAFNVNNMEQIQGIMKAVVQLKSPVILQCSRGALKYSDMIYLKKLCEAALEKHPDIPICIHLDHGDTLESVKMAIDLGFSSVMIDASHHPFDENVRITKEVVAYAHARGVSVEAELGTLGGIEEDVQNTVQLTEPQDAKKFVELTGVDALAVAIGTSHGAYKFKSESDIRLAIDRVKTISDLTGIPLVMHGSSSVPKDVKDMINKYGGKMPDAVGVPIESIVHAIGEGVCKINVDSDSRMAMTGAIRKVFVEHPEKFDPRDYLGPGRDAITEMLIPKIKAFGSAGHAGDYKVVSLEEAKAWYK
#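 40 nM FBPA preincubated 10 min at RT with compound (up to 57.5 uM final), then substrate plus GAPDH/TPI/NAD/arsenate coupling and diaphorase/resazurin added. Fluorescence read after 20 min at RT, 525/598 nm.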
# A number is an active result; . = inactive; ? = inconclusive; / = no result shown; + = active, no number; [ ] = another dose, or the depositor's remark. Unless noted, calls come from the whole dose curve; as a rule, active = well fitted curve in the direction sought with a large enough effect; inconclusive = small, poorly fitted or top-dose-only effect, or another doubt; inactive = no such curve, though single readings can be large; an effect the other way counts as inactive or inconclusive.
SMILES,Shiga toxin inh,LmPK inhibitor,Sm TGR inh,Tb PYK inh,Cycloheximide cs,Giardia FBPA inh
N#Cc1ccc(C(=O)CN2CCN(c3ccccc3)CC2)cc1,.,.,7.1µM,.,.,/
O=C(Cc1ccccc1[N+](=O)[O-])N1CCc2ccccc2C1,.,.,.,.,15.3,.
CCCCN(C)CCCNC(=O)CN1C(=O)COc2ccc(S(=O)(=O)N3CCC(C)CC3)cc21,/,/,.,.,/,/
CC(C(=O)O)N1C(=O)/C(=C/C=C/c2ccco2)SC1=S (stereo not drawn),.,.,7.08µM,.,.,/
O=S(=O)(c1ccc(=S)[nH]c1)N1CCOCC1,/,/,.,7.9µM,/,/
O=C1C2CC=C(Cl)CC2C(=O)N1CCN1CCOCC1 (stereo not drawn),.,.,.,.,.,.
N#CCCN1CCN(C2=NC(=O)C(=C3CCCCC3)S2)CC1,.,.,.,.,34.8,.
O=C(/C=C/c1ccccc1)CC(O)(c1ccccc1)C(F)(F)C(F)F (stereo not drawn),.,.,25µM,.,.,.
O=S(=O)(c1ccc2c(c1)OCCO2)N1CCN(c2nc3ccccc3s2)CC1,.,.,.,.,.,.
O=C(Nc1ccc(-n2ccc(C(F)(F)F)n2)cc1)Nc1cccc(Cl)c1,50,.,.,/,31,.
CC1CCCC(C)N1C(=O)c1cc(-c2ccc3c(c2)OCO3)on1 (stereo not drawn),78,.,.,.,54,.
O=c1[nH]c(Nc2ccccn2)cc2ccccc12,/,/,/,.,/,/
CCc1nc2ccc(N3CCN(C)CC3)cc2nc1CC,.,.,.,.,25.1,.
Cc1ccc(C2CCN(C(=S)NC(C)(C)C)C2)cc1 (stereo not drawn),76,.,.,.,31,.
CCCN1CCC(NC(=S)Nc2ccc(OC)c(OC)c2)CC1,.,.,.,.,.,.
Cc1ccc(CN(Cc2ccco2)C(=O)c2cccc(C)c2)cc1,/,/,.,.,/,/
COc1ccccc1C(c1c(N)n(C)c(=O)n(C)c1=O)C(C)[N+](=O)[O-] (stereo not drawn),94,.,.,.,44,.
CC(=O)Oc1ccc(/C=C2/Oc3ccccc3C2=O)cc1,49,.,.,.,32,.
Cc1ccc(-c2nn3c(-c4ccccc4C)nnc3c3ccccc23)cc1,/,/,.,.,/,/
COc1ccc(O)c(-c2cc(-c3cccs3)[nH]n2)c1,155,.,.,.,43,.
O=c1nc2n(c3ccccc13)Cc1ccccc1-2,.,.,?,/,.,.
CNc1ccc(Br)cc(C(=O)/C=C/c2ccc(OC)cc2)c1=O,+,.,11µM,.,21,?
NC(=O)N\N=C/C=C/C=C/c1ccc(F)cc1,.,.,25.1µM,.,.,.
COC(=O)n1ccc(C(=O)Nc2ccccc2F)n1,.,.,.,.,27,.
COc1ccc(-c2nc3sc(CCNS(=O)(=O)c4ccccc4)c(C)n3n2)cc1,/,/,.,.,/,/
SMILES,Shiga toxin inh,LmPK inhibitor,Sm TGR inh,Tb PYK inh,Cycloheximide cs,Giardia FBPA inh
COc1ccc(-n2c(C)cc(C(=O)Cn3nc(C(=O)O)c4ccccc4c3=O)c2C)cc1,34.0,.,.,.,26.3,.
CCOc1ccc2[nH]c(=O)c(CN(Cc3nnnn3Cc3ccco3)C3CCCCC3)cc2c1,.,.,5.6µM,.,.,?
CCCOc1ccc(-c2nonc2NC(=O)c2cc(OC)c(OC)c(OC)c2)cc1OCCC,/,/,.,.,/,/
COc1ccc(/C=N/NC(=O)c2ccc(COc3cccc4cccnc34)cc2)cc1O,31.9,.,.,.,12.5,.
CC1(C)CN(c2ccc(N3CC(C)(C)C3=O)cc2)C1=O,69.3,.,.,.,39.0,.
CCN(CC)C(=O)c1ccc(COc2ccccc2Br)o1,.,.,?,.,.,.
CC1=C(C(=O)OCc2ccccc2)C(C2CC2)NC(=O)N1CCCCCC(=O)O (stereo not drawn),/,/,/,/,/,.
N#Cc1nc(COc2cccc(Cl)c2)oc1NCCN1CCOCC1,.,.,35µM,.,.,.
COc1ccc(CC(=O)Nc2ccc(-c3cn4ccc(C)cc4n3)cc2)cc1,.,.,.,.,15.6,.
COc1ccc2oc(C(=O)OCC(=O)NC3CCS(=O)(=O)C3)c(C)c2c1 (stereo not drawn),/,/,/,.,/,/
Cc1cc(C(=O)NC2CCCc3c2cnn3-c2cccc(C)c2C)no1 (stereo not drawn),46.2,.,.,.,26.8,.
C/C(=N\NC(=O)c1cc([N+](=O)[O-])cc([N+](=O)[O-])c1)c1ccco1,.,.,/,.,.,.
O=C(CCN1C(=O)c2ccccc2C1=O)N1CCOCC1,.,.,.,.,.,.
C[C@H](NC(=O)c1ncn2c1C(=O)NC[C@@H]2C)C(=O)OC(C)(C)C,/,/,/,.,/,/
O=C(Nc1ccc(N2CCN(c3ccc(F)cc3)CC2)c(C(=O)O)c1)c1ccccc1F,/,/,.,.,/,/
CC(=O)OC1CC[C@@]2(C)C3=CC(=O)[C@]4(C)C(CC5OC6(OCC(C)CC6Br)C(C)C54)C3CC[C@H]2C1 (stereo partly drawn),/,/,/,/,/,.
c1ccc(C(c2ccccc2)c2ccn[nH]2)cc1,61,.,.,.,19,.
Cc1ccc(NC(=O)CCc2c(C)nn(-c3ccc(N4CCCCC4)nn3)c2C)cc1,86,.,.,.,53,.
COc1ccc(C2CC(=O)c3sc(NC(C)=O)nc3C2)cc1 (stereo not drawn),+,.,.,.,20,.
O=C(Nc1ccccc1)Nc1ccc(F)cc1F,96.4,.,.,.,39.8,.
O=C(O)CCc1ccc(-c2cccs2)n1Cc1ccco1,.,.,?,.,.,.
Cc1ccc(NC(=O)C(=S)NCc2ccco2)cc1,.,.,.,.,38,.
c1ccc(-c2cccs2)nc1,.,.,.,.,.,.
C#CCn1cnc2c(oc3ccccc32)c1=O,.,.,.,.,34,.
COc1cc(NC(=O)c2cnc3c(-c4ccc(F)cc4)c(C)nn3c2C)cc(OC)c1,/,/,.,.,/,/
SMILES,Shiga toxin inh,LmPK inhibitor,Sm TGR inh,Tb PYK inh,Cycloheximide cs,Giardia FBPA inh
CC(=O)Nc1ccc(C=NNc2nnc(NN=Cc3ccc(NC(C)=O)cc3)c3ccccc23)cc1,/,/,/,.,/,/
OC[C@H]1O[C@@H](n2cnc3cc(Cl)c(Cl)cc32)[C@H](O)[C@H]1O,.,/,/,/,.,.
COc1ccc(N2CC3=C(C2=O)C(c2ccc(Br)cc2)NC(=O)N3C)cc1 (stereo not drawn),/,/,.,.,/,/
O=C(CS(=O)(=O)Cc1ccccc1)N1CCc2ccccc2C1,.,.,.,.,16.1,.
COc1ccc(C=NNC(=S)NN=Cc2ccc(OC)c(OC)c2)cc1OC,/,/,/,.,/,/
CC(CC(O)C1OC1(C)C)C1CCC2(C)C3=CCC4C(C)(C)C(=O)CCC4(C)C3CC[C@@]12C (stereo partly drawn),/,/,/,/,/,.
Cc1c(C(=O)N(CC(C)C)c2c(N)n(Cc3ccccc3)c(=O)[nH]c2=O)sc2nc3n(c(=O)c12)CCC3,/,/,.,.,/,/
CCc1c(C)nc(SCC(=O)c2cccs2)c(C#N)c1C,.,.,.,.,39,.

# Source: PubChem BioAssay
